Laboratory results: PubChem BioAssay (NCATS)
Where “and” joins values, the source holds several entries; their conditions need not be identical. Identical values can stand only once. Inconclusive results are not listed. A call without a number means that no potency is given here. Values without a mark were called inactive. Calls of active or inactive are those of the source. Calls come from the whole dose curve; as a rule, active = well fitted cell-killing curve with a large enough effect; inconclusive = small, poorly fitted or top-dose-only effect; inactive = flat fitted curve, though single readings scatter.

Experiment: qHTS of pediatric cancer cell lines to identify multiple opportunities for drug repurposing: Primary screen for BT-37 cells (AID 1347094)
Conditions: BT-37 viability, CellTiter-Glo luminescence, 48 h; series mostly up to 57.3 µM
Description: Drug repurposing or repositioning has been offered as a strategy for drug development in oncology programs. This approach has special potential for childhood cancers and other rare or orphan diseases, where the expected return on new drug development has been a disincentive to pharmaceuticals. […] In this project we exploit the poly-pharmacology of drugs to discover new indications via phenotypic screening of a panel of 19 well-characterized cell lines derived from solid tumors seen in children and adolescents. The goal is to identify approved drugs with previously unrecognized anticancer properties that has the potential to reveal new mechanisms and biological processes involved in carcinogenesis or drug resistance. We employed a titration-based paradigm (quantitative high-throughput screening or qHTS), where all compounds were tested at multiple concentrations for their effect on cell viability. Concentration-response curves (CRCs) were derived directly from the primary screen, and both potency and efficacy values were used to identify compounds with robust bioactivity profiles. We screened the NIH Chemical Genomics Center (NCGC) Pharmaceutical Collection (NPC) and Mechanism Interrogation Plate (MIPE) small molecule collections of approved and investigational compounds against these cell lines; and measured metabolically active cells after 48 hours of compound treatment as a proxy for cell viability. […] Assay Submitter: Nathalia J. Martinez, National Center for Advancing Translational Sciences, National Institutes of Health, Rockville, MD, USA; email: natalia.martinez@nih.gov Shen, M et al. Quantitative high-throughput phenotypic screening of pediatric cancer cell lines identifies multiple opportunities for drug repurposing. Oncotarget 2017 Dec 19;9(4):4758-4772. PMID 29435139.
The cells were obtained from University of North Carolina (UNC), Pediatric Preclinical Testing Program (PPT), and Coriell Institute (CI). qHTS cell viability assay: Cells were assayed in growth media at a density of 500-1,000 cells/well. Five microliters of cells were dispensed into 1,536-well, white, solid-bottom, TC-treated plates (Greiner Bio One) using a multidrop dispenser and incubated at 37 degrees C, 5% CO2, under a humidified atmosphere for 5 hours. Twenty-three nanoliters of compounds and controls (neutral control DMSO or positive control bortezomib at final concentration of 2.3 µM) were subsequently transferred by Kalypsys pintool. For primary screens, the MIPE collection was tested at 11-point dilutions (final concentrations range from 0.78 nM to 46 µM) and the NPC collection at 8-point dilutions (final concentrations range from 0.59 nM to 46 µM). Compounds tested in follow-up screens were assayed at 11-point dilutions. Cells were incubated for 48 hours, followed by addition of 3 µL of CellTiter-Glo (Promega). After a 15 min incubation at room temperature, samples were analyzed for luminescence intensity using a ViewLux High-throughput CCD imager equipped with clear filters.
Potency is the fitted concentration of half-maximal effect.

Row | Structure (SMILES) | Potency | activity change, negative = cytotoxic
1 | CNC(=O)c1ccc(N2C(=S)N(c3ccc(C#N)c(C(F)(F)F)c3)C(=O)C23CCC3)cc1F | inactive | –
2 | O=[N+]([O-])c1cc([As](=O)(O)O)ccc1O | inactive | –
3 | O=C1CC[C@@]2(O)[C@H]3Cc4ccc(O)c5c4[C@@]2(CCN3CC2CC2)[C@H]1O5 | inactive | –
4 | CC[C@@H](CO)NC(=O)[C@@H]1C=C2c3cccc4[nH]cc(c34)C[C@H]2N(C)C1 | inactive | –
5 | CC(C)=CC1C(C(=O)OCc2cccc(Oc3ccccc3)c2)C1(C)C (stereo not given) | inactive | –
6 | CCC1(C2=NCCN2)Cc2ccccc2O1 (stereo not given) | inactive | –
7 | CC[C@@H](CO)NC(=O)[C@@H]1C=C2c3cccc4c3c(cn4C)C[C@H]2N(C)C1 | inactive | –
8 | CN(C)CCc1ccc(O)cc1 | inactive | –
9 | Cn1cc(C2=C(c3cn(C4CCN(Cc5ccccn5)CC4)c4ccccc34)C(=O)NC2=O)c2ccccc21 | inactive | –
10 | O=C(O)C(=O)c1cn(Cc2ccccc2)c2ccc(-c3ccc(OC(F)(F)F)cc3)cc12 | inactive | –
11 | Cc1cccc(C)c1NC(=O)CN1CCCC1=O | inactive | –
12 | CNCC(O)c1ccc(O)cc1 (stereo not given) | inactive | –
13 | CC(=O)[C@H]1CC[C@H]2[C@@H]3CC[C@H]4C[C@H](O)CC[C@]4(C)[C@H]3C(=O)C[C@]12C | inactive | –
14 | Cc1sc2c(c1C)C(c1ccc(Cl)cc1)=N[C@@H](CC(=O)OC(C)(C)C)c1nnc(C)n1-2 | 1.37 µM (active) | –
15 | Cc1ccc2c(c1)C1CN(C)CCC1N2 (stereo not given) | inactive | –
16 | N[C@@H]1C[C@H]1c1ccccc1 | inactive | –
17 | CCCN1CCC[C@@H]2Cc3[nH]ncc3C[C@H]21 | inactive | –
18 | O=C(NC(O)C(Cl)(Cl)Cl)NC(O)C(Cl)(Cl)Cl (stereo not given) | inactive | –
19 | C[C@H]1O[C@@H](O[C@H]2[C@@H](O)C[C@H](O[C@H]3[C@@H](O)C[C@H](O[C@H]4CC[C@@]5(C)[C@H](CC[C@@H]6[C@@H]5CC[C@]5(C)[C@@H](C7=CC(=O)OC7)CC[C@]65O)C4)O[C@@H]3C)O[C@@H]2C)C[C@H](O)[C@@H]1O | 0.0098 µM (active) | –
20 | C#CCOC(C(=O)OCCN(C)C)(c1ccccc1)c1ccccc1 | inactive | –

Row | Structure (SMILES) | Potency | activity change, negative = cytotoxic
21 | CCN(CC)CCN1C(=O)CN=C(c2ccccc2F)c2cc(Cl)ccc21 | inactive | –
22 | CC[N+](CC)(CC)CC | inactive | –
23 | C[C@@H]1O[C@@H](O[C@H]2C[C@@H](O)[C@]3(CO)[C@H]4[C@H](O)C[C@]5(C)[C@@H](C6=CC(=O)OC6)CC[C@]5(O)[C@@H]4CC[C@]3(O)C2)[C@H](O)[C@H](O)[C@H]1O | 15.3 nM (active) and 49 nM (active) | –
24 | N[C@@H](Cc1ccc(N(CCCl)CCCl)cc1)C(=O)O | 15.5 µM (active) and 15.3 µM (active) | –
25 | CCCC1CCCCN1 (stereo not given) | inactive | –
26 | C[C@@H]1[C@@H](C(=O)C[C@H]2O[C@@H]3O[C@]4(C)CC[C@@H]5[C@H](C)CC[C@@H]([C@H]2C)[C@@]35OO4)O[C@@H]2O[C@]3(C)CC[C@H]4[C@H](C)CC[C@@H]1[C@@]24OO3 | 1.09 µM (active) | –
27 | O=C(O)c1ccc2[nH]cc(CCCCN3CC=C(c4ccccc4)CC3)c2c1 | inactive | –
28 | NCC(CC(=O)O)c1ccc(Cl)cc1 (stereo not given) | – | -2.84% [at 0.745 µM]
29 | C[C@@H]1[C@@H](CC(C[C@H]2O[C@@H]3O[C@]4(C)CC[C@@H]5[C@H](C)CC[C@@H]([C@H]2C)[C@@]35OO4)C[S+](=O)([O-])c2ccc(COC(=O)N(C)C)cc2)O[C@@H]2O[C@]3(C)CC[C@H]4[C@H](C)CC[C@@H]1[C@@]24OO3 (stereo not given in full) | 0.485 µM (active) | –
30 | CC(CCc1ccccc1)NC(C)C(O)c1ccc(O)cc1 (stereo not given) | inactive | –
31 | Oc1ccccc1-c1ccccc1 | inactive | –
32 | CC[N+]1(C)CCCC(OC(=O)C(O)(c2ccccc2)c2ccccc2)C1 (stereo not given) | inactive | –
33 | CC(C)(N)Cc1ccc(Cl)cc1 | inactive | –
34 | COc1ccc(C(CN(C)C)C2(O)CCCCC2)cc1 (stereo not given) | inactive | –
35 | N[C@@H](Cc1ccc(Oc2cc(I)c(O)c(I)c2)c(I)c1)C(=O)O | inactive | –
36 | COc1ccc2c(c1OC)CN1CCc3cc4c(cc3C1C2)OCO4 (stereo not given) | 17.2 µM (active) | –
37 | c1ccc(C2CC2)c(OCC2=NCCN2)c1 | inactive | –
38 | Cc1cccc(C)c1NC1=NCCCS1 | inactive | –
39 | OCCOc1ccccc1 | inactive | –
40 | Cc1ncc(CNC(=O)N(CCCl)N=O)c(N)n1 | inactive | –
